Assay results from article PMC12136788.
Residue numbers refer to the chain shown, from its start. In all, about 5,800 sequences were measured (“enrichment r”: median about 0.68, highest 2% from about 11 on). The list comes from a sample in which the highest values are over-represented; it also holds similar and randomly drawn sequences.

T1: UNK ZnF1-6 (called full-length) (human, UniProt Q9C0B0 30-357)
T1 sequence: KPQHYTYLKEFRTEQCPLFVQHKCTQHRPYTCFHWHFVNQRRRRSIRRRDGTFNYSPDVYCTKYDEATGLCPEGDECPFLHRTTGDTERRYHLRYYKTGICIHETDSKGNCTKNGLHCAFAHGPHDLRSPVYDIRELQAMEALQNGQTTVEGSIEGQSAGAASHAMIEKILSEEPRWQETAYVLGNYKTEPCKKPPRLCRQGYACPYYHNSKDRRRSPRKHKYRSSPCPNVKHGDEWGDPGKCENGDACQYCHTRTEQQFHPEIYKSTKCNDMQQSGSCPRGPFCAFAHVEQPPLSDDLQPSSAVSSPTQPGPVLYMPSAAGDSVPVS

B1: chr3:129431351:129431457:-|3pUTR|ENSG00000129071|unk|total|mutant (ssRNA)
RNA: GGGAGUUCUACAGUCCGACGAUCACUUCAAAAAAGCUUAAUUAAGUACAACCAACCACCUUUCCAGCCACCGAGAUUUUAAUCCGCCCAACCCGAAGCCCCGUGUGUGUGCUUUCUUAAUGUGUGUGCCAAUGGUGGAUCUUUCAACAGAGGAUUGAGCAUCA
B2: chr11:61873518:61873813:-|three_prime_utr|ENSG00000221968|control|control|control (ssRNA)
RNA: GGGAGUUCUACAGUCCGACGAUCCCCUCACAUGUGUAUUCAGCAGCCCUAUGGCCUUGGCUCUGGGCCUGAUGGGACAGGGGUAGAGGGAAGGUGAGCAUAGCACAUUUUCCUAGAGCGAGAAUUGGGGGAAAGCUGUUAUUUCAACAGAGGAUUGAGCAUCA
B3: chr1:225494445:225494546:-|3pUTR|ENSG00000154380|msi1|total|mutant (ssRNA)
RNA: GGGAGUUCUACAGUCCGACGAUCUUGGGUGUUCCCUCUUCUUAUUUUCUCUCUGCCCACCUUGACACAGUAACUUCCUCUUACCGUCAAGAUGAUGAUUAAGUGUUUAAUUUUUAUUCCAUUUUGUUCUGCAACACGUUCAGGCAACAGAGGAUUGAGCAUCA
B4: ENSG00000070961:be:win_5551|3pUTR|ENSG00000070961|bound_else_gene|NA|bound_elsewhere_windowed (ssRNA)
RNA: GGGAGUUCUACAGUCCGACGAUCAAUUGUACAUUUAUUCAUCAGGUAUUUAUAGUGAAUCAUACUGUAAAAAAGAGGUAGCAUGAUAUGCUGGAAAGCAUAUUAGACUAGGAGUCAAGACCUGGUUUCUAGUCUUGGUUUUGCCAACAGAGGAUUGAGCAUCA
B5: chr16:18805221:18805325:-|3pUTR|ENSG00000157106|unk|FALSE|bound_elsewhere (ssRNA)
RNA: GGGAGUUCUACAGUCCGACGAUCAAGAAUUCUAUGUUCUGAAAUGCACACUUUUAGAAUGUUUUUCUUUGAAAACAGGCUAAUAGUUUUUUCUUUUUUUGACAAAGUUUCAGCUCCUCUUUAAAGUUAUUGUGUCAUUUUUCUCAACAGAGGAUUGAGCAUCA
B6: chr3:125228010:125228111:-|3pUTR|ENSG00000163848|msi1|FALSE|unique (ssRNA)
RNA: GGGAGUUCUACAGUCCGACGAUCAGUUCUCUUCAUAUUUCAUAACUACAUUUCAAUAAUUCUAAACUUUCUACAUUGAUUUUUAGAUACUUAUUUUUCAAGCUUGGUUUCUCAGCUGAUCAGAUGAAUUUAUUCAACUUCAAUCAACAGAGGAUUGAGCAUCA
B7: chr3:125228010:125228111:-|3pUTR|ENSG00000163848|msi1|total|mutant (ssRNA)
RNA: B6 RNA with U83C, A84C
B8: chr12:64147824:64147925:+|3pUTR|ENSG00000196935|unk|FALSE|unique (ssRNA)
RNA: GGGAGUUCUACAGUCCGACGAUCCAUCUCUGUGGUGUCUUUGUUCCUUUCCUUUCAUUCAUCACUACUUUCUCCUUGACAGCUAGCUUGCAUUAAAUAAUGUGAAACUUUUACCUUUAAAAUAUUUUUUUAUCUCACUUUCAUCAACAGAGGAUUGAGCAUCA
B9: chr6:52791370:52791857:-|three_prime_utr|ENSG00000243955|control|control|control (ssRNA)
RNA: GGGAGUUCUACAGUCCGACGAUCGCUAAUGAACUCUUUCAAAUUAUAUGCUAAUUAAAUAAUACAACUCCUAUUCGCUGACUUAGUUAAAAUUGAUUUGUUUUCAUUAGGAUCUGAUGUGAAUUCAGAUUUCCAAUCUUCUCCCAACAGAGGAUUGAGCAUCA
B10: chr11:58422334:58423261:-|CDS|ENSG00000172365|control|control|control (ssRNA)
RNA: GGGAGUUCUACAGUCCGACGAUCACACACUAGUGAGGUGAUUCUGGUUUUUAUGUCAAGCUUUAAUAUCUUUUUUGUUCUUCUAGUUAUCUUUAUCUCCUACUUGUUCAUAUUCAUCACCAUCUUGAAGAUGCAUUCAGCUAACAACAGAGGAUUGAGCAUCA

Biological target: T1, UNK ZnF1-6 (called full-length)
Test: nsRBNS (natural sequence RNA bind-n-seq); RBNS binding buffer (assumed for nsRBNS): 25 mM Tris pH 7.5, 150 mM KCl, 3 mM MgCl2, 0.01% Triton X-100, 500 ug/ml BSA, 20 U/ml SUPERase-In, 4 C; UNK is unkempt and MSI1 is Musashi-1; names of the RNAs are library labels; protein concentration not given here; high values mean tight binding

Binder	binding signal [enrichment R]
B1	0.636
B2	1.12
B3	0.642
B4	0.3
B5	0.773
B6	3.33
B7	15.6
B8	10.6
B9	6.55
B10	12.5
